From PMC7862700, “An all-to-all approach to the identification of sequence-specific readers for epigenetic DNA modifications on cytosine” come the findings set out here.

Holding throughout (test): DAPPL (digital affinity profiling via proximity ligation, sequencing); 10 mM Tris-HCl pH 7.5, 50 mM NaCl, 1 mM DTT, 4% glycerol, room temperature, 30 min; GST-TFs on glutathione beads, 16-mer random dsDNA library, 0.1% formaldehyde crosslink after washing; high values mean tight binding
Holding throughout (conditions): protein: recombinant; tags: N-terminal GST; dsDNA, one strand shown

The target of assay [1] is T1, FLI1 (Homo sapiens, UniProt Q01543 1-452).
T1 sequence: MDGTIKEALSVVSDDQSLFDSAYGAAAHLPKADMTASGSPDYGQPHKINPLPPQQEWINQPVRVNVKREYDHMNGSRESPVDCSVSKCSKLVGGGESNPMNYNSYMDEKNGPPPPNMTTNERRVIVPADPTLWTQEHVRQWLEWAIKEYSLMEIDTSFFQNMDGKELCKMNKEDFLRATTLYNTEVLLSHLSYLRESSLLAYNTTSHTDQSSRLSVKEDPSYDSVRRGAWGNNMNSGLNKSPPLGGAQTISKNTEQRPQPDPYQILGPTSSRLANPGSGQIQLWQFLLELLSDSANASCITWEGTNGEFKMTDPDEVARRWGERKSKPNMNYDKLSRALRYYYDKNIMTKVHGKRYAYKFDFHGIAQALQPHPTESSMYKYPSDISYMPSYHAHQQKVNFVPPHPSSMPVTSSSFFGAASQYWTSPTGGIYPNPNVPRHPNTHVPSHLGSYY
An outline of the steps: (§1)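 Each value of binding signal is a hexamer's read frequency for a factor divided by the same hexamer's frequency in the tag-only sample. Barcoded, bead-captured GST fusions of human transcription factors made in yeast were pooled with that sample and incubated with 200 nmole of a random double-stranded 16-mer DNA library in Tris/NaCl/DTT/glycerol buffer at room temperature for 30 min. Washing, 0.1% formaldehyde crosslinking, proximity ligation, PCR and Illumina NextSeq500 sequencing followed.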

Assay [2] deals with T2, GABPA (Homo sapiens, UniProt Q06546 1-454).
T2 sequence: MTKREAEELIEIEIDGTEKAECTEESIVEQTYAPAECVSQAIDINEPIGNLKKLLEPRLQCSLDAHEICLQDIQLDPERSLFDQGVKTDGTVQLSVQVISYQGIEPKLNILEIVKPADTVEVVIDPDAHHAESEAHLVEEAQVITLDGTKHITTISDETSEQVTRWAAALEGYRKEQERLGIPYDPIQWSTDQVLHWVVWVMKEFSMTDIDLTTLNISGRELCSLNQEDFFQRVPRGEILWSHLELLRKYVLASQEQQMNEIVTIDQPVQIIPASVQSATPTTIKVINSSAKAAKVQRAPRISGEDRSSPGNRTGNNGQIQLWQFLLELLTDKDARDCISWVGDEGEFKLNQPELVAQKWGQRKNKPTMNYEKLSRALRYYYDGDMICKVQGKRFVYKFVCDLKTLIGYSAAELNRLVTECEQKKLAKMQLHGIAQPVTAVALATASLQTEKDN
In short, it runs like this:
as §1

In assay [3] the target is T3, ERG (Homo sapiens, UniProt P11308 1-479).
T3 sequence: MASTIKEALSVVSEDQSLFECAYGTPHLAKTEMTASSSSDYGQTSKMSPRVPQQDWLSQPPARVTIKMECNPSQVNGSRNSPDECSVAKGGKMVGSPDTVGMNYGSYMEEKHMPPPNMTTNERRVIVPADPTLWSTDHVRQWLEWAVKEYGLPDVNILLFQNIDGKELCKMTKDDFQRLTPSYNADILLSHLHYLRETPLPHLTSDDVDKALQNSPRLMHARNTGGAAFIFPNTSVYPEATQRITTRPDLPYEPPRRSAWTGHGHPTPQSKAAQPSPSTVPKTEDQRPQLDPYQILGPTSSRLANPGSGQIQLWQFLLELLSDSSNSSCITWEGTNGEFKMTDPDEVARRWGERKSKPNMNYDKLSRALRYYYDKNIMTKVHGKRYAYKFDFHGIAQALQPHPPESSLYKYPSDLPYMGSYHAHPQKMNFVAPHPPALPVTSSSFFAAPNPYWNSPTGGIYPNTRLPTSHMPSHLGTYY
An outline of the steps:
as §1

In assay [4] the target is T4, EHF (Homo sapiens, UniProt Q9NZC4 1-300).
T4 sequence: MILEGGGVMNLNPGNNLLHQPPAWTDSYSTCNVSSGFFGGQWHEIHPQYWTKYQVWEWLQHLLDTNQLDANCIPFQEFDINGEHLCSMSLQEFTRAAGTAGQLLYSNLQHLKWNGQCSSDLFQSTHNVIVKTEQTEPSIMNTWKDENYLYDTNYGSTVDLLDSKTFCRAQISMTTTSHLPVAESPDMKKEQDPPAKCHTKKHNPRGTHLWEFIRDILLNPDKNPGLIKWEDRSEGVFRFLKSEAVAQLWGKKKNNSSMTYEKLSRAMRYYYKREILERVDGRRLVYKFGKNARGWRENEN
In short, it runs like this:
as §1

In assay [5] the target is SPI1 (Homo sapiens, UniProt P17947 1-270). An outline of the steps:
as §1

Assay [6] has as its target SPIB (Homo sapiens, UniProt Q01892 1-262). In short, it runs like this: as §1
Assay [7] addresses T5, ELK3 (Homo sapiens, UniProt P41970 1-407).
T5 sequence: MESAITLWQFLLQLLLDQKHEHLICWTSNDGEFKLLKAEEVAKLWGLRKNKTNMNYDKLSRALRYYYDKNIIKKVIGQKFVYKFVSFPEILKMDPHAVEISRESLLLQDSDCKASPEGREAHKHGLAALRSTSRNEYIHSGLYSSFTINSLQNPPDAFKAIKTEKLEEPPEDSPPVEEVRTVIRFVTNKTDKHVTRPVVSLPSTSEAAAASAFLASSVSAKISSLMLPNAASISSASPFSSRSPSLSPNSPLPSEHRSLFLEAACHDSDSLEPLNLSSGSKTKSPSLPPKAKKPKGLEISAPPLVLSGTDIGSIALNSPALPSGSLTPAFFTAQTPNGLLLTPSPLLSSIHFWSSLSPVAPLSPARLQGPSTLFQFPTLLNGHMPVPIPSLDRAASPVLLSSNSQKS
In short, it runs like this:
as §1

Assay [8] has as its target T6, FEV (Homo sapiens, UniProt Q99581 1-238).
T6 sequence: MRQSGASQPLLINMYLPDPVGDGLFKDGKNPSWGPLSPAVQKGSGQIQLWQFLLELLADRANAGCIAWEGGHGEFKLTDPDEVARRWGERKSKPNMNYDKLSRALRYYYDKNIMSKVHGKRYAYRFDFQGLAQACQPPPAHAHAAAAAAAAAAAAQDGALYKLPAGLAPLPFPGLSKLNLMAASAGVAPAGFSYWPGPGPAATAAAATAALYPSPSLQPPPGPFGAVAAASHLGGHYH
In short, it runs like this: as §1

In assay [9] the target is T7, SPIC (Homo sapiens, UniProt Q8N5J4 1-248).
T7 sequence: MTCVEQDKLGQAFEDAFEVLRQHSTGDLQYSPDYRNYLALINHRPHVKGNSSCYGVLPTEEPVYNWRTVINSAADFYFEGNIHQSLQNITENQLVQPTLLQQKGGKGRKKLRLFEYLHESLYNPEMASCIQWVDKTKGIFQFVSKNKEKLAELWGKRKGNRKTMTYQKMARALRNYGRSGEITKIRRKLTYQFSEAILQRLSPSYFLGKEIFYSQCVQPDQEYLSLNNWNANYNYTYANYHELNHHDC
An outline of the steps:
as §1

Assay [10] concerns the target ELF4 (Homo sapiens, UniProt Q99607 1-663). In short, it runs like this:
as §1

Assay [11] has as its target T8, ELK4 (Homo sapiens, UniProt P28324-2 1-405).
T8 sequence: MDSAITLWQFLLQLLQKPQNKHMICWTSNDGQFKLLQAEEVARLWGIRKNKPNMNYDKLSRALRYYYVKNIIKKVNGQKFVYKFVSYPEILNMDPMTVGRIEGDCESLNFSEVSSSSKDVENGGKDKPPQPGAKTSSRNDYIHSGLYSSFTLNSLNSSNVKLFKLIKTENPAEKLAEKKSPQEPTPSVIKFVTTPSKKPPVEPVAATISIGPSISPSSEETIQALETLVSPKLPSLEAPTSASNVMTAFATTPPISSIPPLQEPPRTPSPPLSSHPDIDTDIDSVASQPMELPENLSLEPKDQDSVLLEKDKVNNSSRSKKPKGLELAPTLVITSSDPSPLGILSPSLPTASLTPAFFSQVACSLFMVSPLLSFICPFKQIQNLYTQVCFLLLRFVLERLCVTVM
An outline of the steps: as §1

In assay [12] the target is T9, ERF (Homo sapiens, UniProt P50548 1-548).
T9 sequence: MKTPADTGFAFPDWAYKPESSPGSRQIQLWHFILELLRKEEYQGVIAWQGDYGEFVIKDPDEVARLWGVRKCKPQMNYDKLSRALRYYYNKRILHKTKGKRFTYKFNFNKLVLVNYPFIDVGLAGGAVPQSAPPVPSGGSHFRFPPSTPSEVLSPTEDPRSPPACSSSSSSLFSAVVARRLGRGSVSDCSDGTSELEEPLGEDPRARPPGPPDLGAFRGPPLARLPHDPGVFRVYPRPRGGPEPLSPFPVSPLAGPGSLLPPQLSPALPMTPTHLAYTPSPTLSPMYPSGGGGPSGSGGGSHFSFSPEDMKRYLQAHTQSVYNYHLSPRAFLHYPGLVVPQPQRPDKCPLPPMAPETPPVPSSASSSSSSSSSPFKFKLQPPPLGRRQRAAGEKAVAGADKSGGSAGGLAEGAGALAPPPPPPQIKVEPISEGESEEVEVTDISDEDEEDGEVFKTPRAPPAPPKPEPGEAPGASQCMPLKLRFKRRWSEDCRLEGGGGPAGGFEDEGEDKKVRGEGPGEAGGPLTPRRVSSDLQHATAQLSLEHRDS
In short, it runs like this: as §1

The target of assay [13] is T10, ETV3L (Homo sapiens, UniProt Q6ZN32 1-361).
T10 sequence: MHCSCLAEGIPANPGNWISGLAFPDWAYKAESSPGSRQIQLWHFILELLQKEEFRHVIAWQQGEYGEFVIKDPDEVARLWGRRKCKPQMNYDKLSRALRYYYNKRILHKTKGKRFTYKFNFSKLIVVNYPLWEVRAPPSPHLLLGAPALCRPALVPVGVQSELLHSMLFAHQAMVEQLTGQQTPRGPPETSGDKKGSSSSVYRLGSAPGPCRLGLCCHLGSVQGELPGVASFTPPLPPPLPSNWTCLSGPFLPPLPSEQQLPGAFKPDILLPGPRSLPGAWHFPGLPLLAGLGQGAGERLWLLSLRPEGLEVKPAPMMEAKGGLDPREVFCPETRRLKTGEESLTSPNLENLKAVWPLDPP
An outline of the steps: as §1

The target of assay [14] is T11, ETS2 (Homo sapiens, UniProt P15036 1-469).
T11 sequence: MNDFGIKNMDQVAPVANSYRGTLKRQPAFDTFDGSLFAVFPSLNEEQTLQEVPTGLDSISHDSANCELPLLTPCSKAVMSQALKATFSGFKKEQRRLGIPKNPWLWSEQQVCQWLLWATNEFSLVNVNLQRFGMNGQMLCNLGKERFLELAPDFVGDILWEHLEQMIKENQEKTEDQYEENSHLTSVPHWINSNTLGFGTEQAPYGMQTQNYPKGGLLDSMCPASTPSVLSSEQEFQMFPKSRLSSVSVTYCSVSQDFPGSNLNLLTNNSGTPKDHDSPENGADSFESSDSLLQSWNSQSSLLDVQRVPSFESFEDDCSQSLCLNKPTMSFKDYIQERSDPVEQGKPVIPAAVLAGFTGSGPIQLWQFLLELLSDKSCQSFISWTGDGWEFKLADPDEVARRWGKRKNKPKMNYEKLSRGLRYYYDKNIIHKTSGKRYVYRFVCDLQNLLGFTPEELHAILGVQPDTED
An outline of the steps: as §1

Assay [15] has as its target T12, ETV7 (Homo sapiens, UniProt Q9Y603 1-341).
T12 sequence: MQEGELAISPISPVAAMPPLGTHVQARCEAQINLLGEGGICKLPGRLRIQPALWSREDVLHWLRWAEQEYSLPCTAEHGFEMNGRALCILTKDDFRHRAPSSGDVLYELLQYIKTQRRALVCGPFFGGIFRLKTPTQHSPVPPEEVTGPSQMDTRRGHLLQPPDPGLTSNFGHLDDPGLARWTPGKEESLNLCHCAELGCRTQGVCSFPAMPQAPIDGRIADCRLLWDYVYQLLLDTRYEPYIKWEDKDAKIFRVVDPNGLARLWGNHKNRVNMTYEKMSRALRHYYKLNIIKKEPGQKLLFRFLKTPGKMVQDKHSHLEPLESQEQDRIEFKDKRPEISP
An outline of the steps:
as §1

For assay [16], the target named is T13, ELF5 (Homo sapiens, UniProt Q9UKW6-2 1-255).
T13 sequence: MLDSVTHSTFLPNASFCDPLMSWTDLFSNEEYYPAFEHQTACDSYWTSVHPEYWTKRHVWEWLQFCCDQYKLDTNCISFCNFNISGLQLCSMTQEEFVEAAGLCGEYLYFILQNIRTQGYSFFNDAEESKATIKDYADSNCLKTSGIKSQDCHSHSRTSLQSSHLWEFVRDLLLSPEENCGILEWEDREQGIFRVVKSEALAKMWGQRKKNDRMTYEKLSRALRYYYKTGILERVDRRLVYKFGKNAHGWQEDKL
An outline of the steps: as §1

Assay [17] has as its target ETV6 (Homo sapiens, UniProt P41212 1-452). In short, it runs like this: as §1

Sequence of ETV6 (P41212 whole entry): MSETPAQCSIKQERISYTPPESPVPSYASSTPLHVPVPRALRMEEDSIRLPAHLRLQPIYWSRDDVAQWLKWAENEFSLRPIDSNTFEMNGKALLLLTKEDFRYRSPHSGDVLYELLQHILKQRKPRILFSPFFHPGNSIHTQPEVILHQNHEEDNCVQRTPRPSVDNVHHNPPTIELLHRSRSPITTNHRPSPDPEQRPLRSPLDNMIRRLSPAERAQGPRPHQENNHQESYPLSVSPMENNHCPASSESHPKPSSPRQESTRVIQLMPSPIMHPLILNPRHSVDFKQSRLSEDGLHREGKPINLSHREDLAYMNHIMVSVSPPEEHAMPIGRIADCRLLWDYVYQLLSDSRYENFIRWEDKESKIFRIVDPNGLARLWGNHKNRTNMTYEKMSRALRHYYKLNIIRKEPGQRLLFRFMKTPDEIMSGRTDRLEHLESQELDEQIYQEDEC
Sequence of SPIB (Q01892 whole entry): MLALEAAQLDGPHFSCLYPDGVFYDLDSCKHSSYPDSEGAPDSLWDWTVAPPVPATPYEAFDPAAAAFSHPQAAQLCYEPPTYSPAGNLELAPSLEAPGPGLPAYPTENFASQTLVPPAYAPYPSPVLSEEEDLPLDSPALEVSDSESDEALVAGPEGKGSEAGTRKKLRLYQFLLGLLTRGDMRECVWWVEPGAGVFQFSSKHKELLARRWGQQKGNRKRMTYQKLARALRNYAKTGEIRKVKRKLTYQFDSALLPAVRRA
Sequence of ELF4 (Q99607 whole entry): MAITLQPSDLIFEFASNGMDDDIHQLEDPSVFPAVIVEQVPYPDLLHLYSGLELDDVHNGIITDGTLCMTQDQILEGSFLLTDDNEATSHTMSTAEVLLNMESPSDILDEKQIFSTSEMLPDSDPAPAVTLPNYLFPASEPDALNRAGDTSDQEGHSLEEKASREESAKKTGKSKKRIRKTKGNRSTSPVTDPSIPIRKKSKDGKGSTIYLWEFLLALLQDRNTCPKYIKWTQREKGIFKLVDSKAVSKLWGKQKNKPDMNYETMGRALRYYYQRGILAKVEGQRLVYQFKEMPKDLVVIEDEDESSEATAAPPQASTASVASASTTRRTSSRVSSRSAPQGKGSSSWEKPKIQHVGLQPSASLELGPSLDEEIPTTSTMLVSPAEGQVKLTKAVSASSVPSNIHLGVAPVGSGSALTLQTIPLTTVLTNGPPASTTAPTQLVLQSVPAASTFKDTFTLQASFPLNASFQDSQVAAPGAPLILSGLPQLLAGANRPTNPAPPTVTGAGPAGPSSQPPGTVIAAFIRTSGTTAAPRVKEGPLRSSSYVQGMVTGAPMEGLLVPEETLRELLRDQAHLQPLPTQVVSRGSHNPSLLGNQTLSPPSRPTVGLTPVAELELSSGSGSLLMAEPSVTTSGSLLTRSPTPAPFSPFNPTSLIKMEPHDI

On to GGTAAC, for which the binding signal is 1.1 fold enrichment (6-mer frequency, TF over GST control) in assay [1]; 1.03 fold enrichment (6-mer frequency, TF over GST control) in assay [2]; 1.01 fold enrichment (6-mer frequency, TF over GST control) in assay [3]; 1.09 fold enrichment (6-mer frequency, TF over GST control) in [4]; 1.02 fold enrichment (6-mer frequency, TF over GST control) in assay [5]; 1.02 fold enrichment (6-mer frequency, TF over GST control) in assay [6]. In addition, the binding signal in [7] is 1 fold enrichment (6-mer frequency, TF over GST control); in assay [8] it was 1.05 fold enrichment (6-mer frequency, TF over GST control); in [9] it was 1.03 fold enrichment (6-mer frequency, TF over GST control); in assay [10], 1.01 fold enrichment (6-mer frequency, TF over GST control); in assay [11], 1.03 fold enrichment (6-mer frequency, TF over GST control); in assay [12], 1 fold enrichment (6-mer frequency, TF over GST control). Besides, the binding signal was 1 fold enrichment (6-mer frequency, TF over GST control) in assay [13]; 1.02 fold enrichment (6-mer frequency, TF over GST control) in assay [14]; 1.05 fold enrichment (6-mer frequency, TF over GST control) in assay [15]; 1.02 fold enrichment (6-mer frequency, TF over GST control) in assay [16]; 1.04 fold enrichment (6-mer frequency, TF over GST control) in [17].
